Screening data: PubChem, National Center for Advancing Translational Sciences (NCATS)
In the library only some 10% were active in any assay of this set; here they are far more common.
Six1-Eya2 blk: qHTS Assay for Inhibitors of the Six1/Eya2 Interaction | Homeobox protein SIX1 (Homo sapiens) + Protein phosphatase EYA2 (Homo sapiens), … | AlphaScreen GST-Six1/His-Eya2 binding, biochemical; active compounds read low | activity change, % (concentration not given with the values) | actives 0.56% (n = 360,000); in the data active = activity change below about -65%; inconclusive = mostly about -30% to -63%; note: % is set by controls: 0 for no effect and ±100 for the full control effect
Target sequence (O00167 whole entry, looked up): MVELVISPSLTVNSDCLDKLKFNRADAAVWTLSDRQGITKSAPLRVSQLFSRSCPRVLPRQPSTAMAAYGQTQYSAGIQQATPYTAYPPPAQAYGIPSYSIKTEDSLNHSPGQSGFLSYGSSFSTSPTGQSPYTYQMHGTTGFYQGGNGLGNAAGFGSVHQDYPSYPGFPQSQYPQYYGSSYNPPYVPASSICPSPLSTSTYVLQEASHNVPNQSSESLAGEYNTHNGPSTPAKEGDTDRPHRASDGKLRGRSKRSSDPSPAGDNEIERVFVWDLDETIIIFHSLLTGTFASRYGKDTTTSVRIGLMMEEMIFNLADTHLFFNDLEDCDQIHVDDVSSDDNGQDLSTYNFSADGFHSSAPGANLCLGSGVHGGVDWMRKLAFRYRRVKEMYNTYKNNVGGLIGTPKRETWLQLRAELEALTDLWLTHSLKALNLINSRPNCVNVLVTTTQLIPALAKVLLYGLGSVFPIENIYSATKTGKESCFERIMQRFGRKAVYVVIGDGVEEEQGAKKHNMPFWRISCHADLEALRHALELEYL
Target sequence (Q15475 whole entry, looked up): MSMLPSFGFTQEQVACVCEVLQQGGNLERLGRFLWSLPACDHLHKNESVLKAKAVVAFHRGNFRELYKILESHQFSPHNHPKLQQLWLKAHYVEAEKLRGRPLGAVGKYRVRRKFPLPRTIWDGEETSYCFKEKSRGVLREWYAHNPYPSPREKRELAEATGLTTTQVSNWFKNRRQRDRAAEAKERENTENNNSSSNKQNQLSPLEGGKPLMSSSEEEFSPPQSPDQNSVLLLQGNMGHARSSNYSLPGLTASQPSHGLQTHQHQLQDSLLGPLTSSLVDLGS
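Six1/Eya2 binding was read as AlphaScreen signal after compounds were pinned into GST-Six1 plus His-tagged Eya2 (5X stock 250/500 nM) in pH 8.0 Tris/NaCl/TCEP buffer, beads added, then incubated 1 h, 37 C, dark.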
CtBP-E1A inh: qHTS Assay for Inhibitors of the CtBP/E1A Interaction. actives 0.49% (n = 340,000). activity change, % (no concentration beside the values). AID 651724, 2012. AlphaScreen GST-E1A/His-CtBP binding, 1536-well; active compounds read low. CtBP / adenovirus E1A interaction (AlphaScreen); in the data active = activity change below about -65%; inconclusive = mostly about -30% to -63%; note: % is set by controls: 0 for no effect and ±100 for the full control effect
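Protein mix (5X: 125 nM each GST-E1A, His-CtBP) was incubated with pinned compound 2 h at 37 deg C in dark, in 50 mM Tris pH 8.0 buffer with 300 mM NaCl. Glutathione donor and nickel acceptor beads followed; AlphaScreen signal read after 1 h.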
JMJD2A Tudor inh: qHTS Assay for Inhibitors of JMJD2A-Tudor Domain | Lysine-specific demethylase 4A (Homo sapiens), O75164 | actives 4.4% (n = 390,000) | AlphaScreen JMJD2A-Tudor / H3K4me3 peptide binding | Potency, µM (top dose mostly 114 µM), inactives show at the highest dose activity change, negative = inhibition, hits mostly inhibitors; note: potency is the fitted concentration of half-maximal effect; % is set by controls: 0 for no effect and ±100 for the full control effect; nearly all actives have a fitted effect of over 50% in size
G9a block: qHTS Assay for Inhibitors of Histone Lysine Methyltransferase G9a; Histone-lysine N-methyltransferase EHMT2 (Homo sapiens), Q96KQ7; G9a H3K9 monomethylation, AlphaScreen, 2 h; Potency, µM (highest dose often 102 µM), for the others: at the top dose activity, negative = inhibition, most hits filed as inhibitors; actives 8.8% (n = 350,000); note: potency is the fitted concentration of half-maximal effect; % is set by controls: 0 for no effect and ±100 for the full control effect; nearly all actives have a fitted effect of over 75% in size
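G9a (20 nM) was preincubated 15 min with compound, then reacted 2 h at room temperature with 500 nM biotin-H3K9 peptide and 20 µM SAM. Monomethyl-H3K9 detected by AlphaScreen using anti-H3K9me1 antibody.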
BAZ2B inh: qHTS Assay for Inhibitors of BAZ2B; AlphaScreen BAZ2B-H3K14Ac peptide displacement; actives 4.4% (n = 360,000); Potency, µM (top dose mostly 114 µM), inactives show at the highest dose activity change, negative = inhibition, hits mostly inhibitors; note: potency is the fitted concentration of half-maximal effect; % is set by controls: 0 for no effect and ±100 for the full control effect; nearly all actives have a fitted effect of over 60% in size
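Protein-peptide AlphaScreen: BAZ2B 50 nM, b-H3K14Ac 50 nM, 1x PBS pH 7.4 + 0.01% Tween-20. Preincubation 30 min RT; cpd 30 min RT (top 110 uM); beads 20 min RT, light-protected.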
HP1b binding inh: HTS for Inhibitors of HP1-beta Chromodomain Interactions with Methylated Histone Tails; Chromobox protein homolog 1 (Homo sapiens), P83916; actives 0.56% (n = 390,000); Potency, µM (top dose mostly 114 µM), for the others: at the top dose activity change, negative = inhibition, usual class: inhibitors; AlphaScreen HP1-beta / biotin-H3K9me3 peptide binding; AID 540317, 2011; note: potency is the fitted concentration of half-maximal effect; nearly all actives have a fitted effect of over 70% in size
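Compound inhibition of the preformed complex between 50 nM HP1-beta and 50 nM biotinylated H3K9me3 peptide was read by AlphaScreen. Buffer was PBS pH 7.4 with 0.01% Tween-20. Incubations ran 30 min at room temperature, with 10 ug/mL donor/acceptor beads.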
Numbers without * were called inactive; ? = inconclusive; nt = not tested or not shown; [ ] = another dose, or the depositor's remark. Unless noted, calls come from the whole dose curve; as a rule, active = well fitted inhibition curve with a large enough effect; inconclusive = small, poorly fitted or top-dose-only effect; inactive = no such curve, though single readings can be large or run the other way.

SMILES	Six1-Eya2 blk	CtBP-E1A inh	JMJD2A Tudor inh	G9a block	BAZ2B inh	HP1b binding inh
Cc1ccc2cccc(S(=O)(=O)Nc3ccc4c(c3)OCO4)c2n1	-7.9	2.3	?	?	50.1µM*	20.4%
C#CCOCCOCCOCCNc1nc(N2CCN(C(=O)[C@H]([C@@H](C)CC)n3cc(CCCCN)nn3)CC2)nc(N2CCN(C(=O)[C@H](CCCCN)n3cc(CCC(=O)O)nn3)CC2)n1	5.1	1.0	4.9%	8.0%[2.33 µM]	-21.8%	27.8%
Cc1cc(C)c(OCCCCNCc2ccccc2)c(Cl)c1	2.1	3.0	1.41µM*	34.9%[0.501 µM]	56.2µM*	-52.6%
CN1C(=O)/C(=C/c2coc3ccc(O)cc3c2=O)SC1=S	-5.5	-9.8	-10.9%	?	-2.8%	3.3%
Nc1cc(S(=O)(=O)Nc2ccccc2Cl)ccc1N1CCCC1	6.6	-2.9	?	?	?	-17.1%
CC(C)(C)c1ccc(C2C(C(=O)c3ccco3)=C(O)C(=O)N2CC2CCCO2)cc1 (stereo not given)	-7.7	4.0	-18.2%	-10.6%[59 µM]	-9.5%	14.4%
COc1ccc(Cl)cc1NS(=O)(=O)c1cc(-c2cc(C)no2)ccc1C	nt	nt	-3.6%	-1.7%[59 µM]	0.6%	54.1%
COc1ccc(S(=O)(=O)NCc2ccc(C(=O)NCCN(C)Cc3ccccc3)cc2)cc1	-2.9	-0.3	nt	nt	nt	nt
Clc1cccc(N2CCN(Cc3ccc(Br)o3)CC2)c1	2.4	5.9	28.2µM*	6.31µM*	?	?
Cn1c(Oc2ccc(F)cc2)nc2c1c(=O)n(Cc1ccccc1Cl)c(=O)n2C	nt	nt	-19.9%	?	?	2.4%
O=C(Nc1cc(S(=O)(=O)Nc2ccc(Cl)cc2)ccc1N1CCCCC1)c1ccc(F)cc1Cl	-6.5	0.8	-22.5%	10µM*	-32.2%	?
Cc1ccccc1-n1c2nc(=O)n(C)c(=O)c-2cc2ccccc21	4.1	0.1	5.7%	-32.2%	-1.7%	35.0%
Fc1ccc(-[n+]2nc(Nc3ccccc3)sc2-c2c(Cl)cccc2Cl)cc1	?	?	35.5µM*	nt	39.8µM*	?
COc1cccc(-n2c(Cc3cc(=O)[nH]c(=O)[nH]3)nnc2SCc2cccnc2)c1	0.1	5.3	-2.8%	50.1µM*	14.7%	69.5%
CCOc1ccc(NC(=O)c2ccccn2)cc1	5.9	-5.0	15.8µM*	-3.9%[59 µM]	8.3%	18.5%
CCN(CC)c1ccc(NC(=O)COC(=O)COc2ccccc2[N+](=O)[O-])cc1	-24.1	12.9	31.6µM*	7.08µM*	44.7µM*	-65.7%
O=c1c2cc(NC(=S)NCCN3CCCCCC3)ccc2nc2n1CCCCC2	1.6	8.2	-31.9%	?	-20.5%	6.5%
C=CCn1c(SCc2ccccc2)nnc1-c1cccnc1	3.3	-5.3	-5.8%	5.8%[12.7 µM]	5.1%	1.6%
Cc1cc(S(=O)(=O)NC2CCCCC2)ccc1OCC(=O)NCc1ccccn1	-5.8	-10.8	28.2µM*	10.0%[59 µM]	-26.8%	21.0%
C=CCN1C=CC(=O)[C@@H](OC(=O)Nc2ccc(Br)cc2)[C@H]1c1ccccc1Br	-11.4	-1.5	-34.5%	nt	nt	27.4%
CCOc1ccc(C2Nc3cccc4cccc(c34)N2)cc1OC	-28.7	-7.3	?	10µM*	-38.7%	50.1µM*
COc1cccc(CN(C)C(=O)CNC(=O)c2cccs2)c1OC	-0.4	10.9	-1.4%	-7.1%	5.3%	40.5%
O=C(NN=C1CCCCCCCCCCC1)c1ccncc1	-5.0	-5.0	28.2µM*	11.6%[59 µM]	?	38.2%
CCOc1ccc2nc(NC(=O)c3nc(SC(C)C)ncc3Cl)sc2c1	nt	nt	-16.0%	?	-11.0%	17.5%
CCOC(=O)c1cc(-c2ccc(/C=C3/C(=O)NC(=O)C(C#N)=C3C)o2)ccc1Cl	-26.9	-8.0	56.2µM*	35.5µM*	50.1µM*	39.8µM*
SMILES	Six1-Eya2 blk	CtBP-E1A inh	JMJD2A Tudor inh	G9a block	BAZ2B inh	HP1b binding inh
COCc1cc(C)nc(N/N=C/c2ccc(-c3ccc(Cl)cc3[N+](=O)[O-])o2)c1C#N	-11.1	-0.1	-34.3%	39.8µM*	?	-4.9%
COc1cccc(CNc2ccc3[nH]c(=O)[nH]c3c2)c1OCc1ccccc1Cl	?	?	39.8µM*	nt	12.6µM*	?
COc1ccccc1N1CCN(C(=O)CCCn2c(=S)[nH]c3ccccc3c2=O)CC1	-0.1	1.1	nt	nt	nt	nt
CN(CC(=O)Nc1ccccc1Cl)C(=O)COC(=O)c1cc(S(=O)(=O)N(C)C)ccc1N1CCCC1	-2.6	7.1	-17.9%	-33.5%	-13.1%	8.0%
O=C(CSc1ccc(Cl)cc1)N1CCOCC1	2.8	8.2	-16.5%	4.1%[12.7 µM]	2.1%	40.5%
COc1cc2c(cc1OC)C(COc1cc(C)cc(C)c1)N(C(=O)COc1ccccc1)CC2 (stereo not given)	nt	nt	-33.0%	?	-29.2%	9.0%
CCOC(=O)c1c2c(n(C)c1C)C(=O)C(=O)c1ccc(Br)cc1-2	4.5	11.5	-15.7%[57.1 µM]	nt	nt	9.1%
CC(C)(C)OC(=O)NCCC(=O)N/N=C/c1cccc2cccnc12	?	-79.0*	?	6.7%[59 µM]	?	31.9%
CC(C)(C)N(C(=O)Cn1nnc(-c2ccc(F)cc2)n1)C(C(=O)NC1CCCC1)c1ccncc1 (stereo not given)	-1.1	2.1	-28.4%	7.08µM*	4.1%	19.1%
COc1cc(/C=N/Nc2nc(N3CCCC3)nc(N3CCCC3)n2)ccc1O	-8.5	-1.9	-24.1%	?	-22.1%	6.1%
CCCCNC(=O)CCCN1C(=O)c2ccccc2Sc2ncccc21	nt	nt	8.1%	13.0%[59 µM]	-5.1%	41.2%
C#CCOCCOCCOCCNc1nc(N2CCN(C(=O)[C@H](Cc3cc4ccccc4[nH]3)n3cc([C@@H](N)Cc4ccc(O)cc4)nn3)CC2)nc(N2CCN(C(=O)[C@H](Cc3cc4ccccc4[nH]3)n3cc([C@@H](N)CC(C)C)nn3)CC2)n1	-21.6	-24.8	50.1µM*	?	?	-23.7%
Cc1ccccc1NC(=O)c1cc(N)ccc1N1CCCCC1	-6.4	-9.3	?	31.6µM*	?	-4.7%
Fc1ccc(-c2csc(=S)[nH]2)cc1	-1.7	-13.6	22.4µM*	?	50.1µM*	-25.0%
O=C(CSc1nnc(C2CC2)n1C1CC1)c1ccc(Br)s1	-4.7	7.0	-11.6%	nt	nt	22.8%
CCOC(=O)c1ccc(NC(=O)CN2C(=O)COc3ccc(Cl)cc32)cc1	nt	nt	-10.1%	7.7%[59 µM]	-7.7%	12.7%
